Reference: PubChem BioAssay (Tox21)
Inconclusive results are not listed. Activity calls are given as the source filed them. Unless noted, calls follow the shape of the dose curve; as a rule, active = well fitted curve in the direction sought with a large enough effect in the repeat runs; inconclusive = weak or mixed curves; inactive = no such curve, though single readings can be large; an effect the other way counts as inactive or inconclusive.

Legend:
[1] = A CellTox Green Cytotoxicity Assay to monitor cytotoxicity in HepG2 cells - 16 hour (AID 1224876); also: nearly all actives have a fitted effect of over 45% in size
Procedure, shortened: (§1)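 Using 1536-well format, dye-containing HepG2 suspension was seeded, allowed 5 h at 37 C/5% CO2, dosed by pintool with compounds, positive and negative controls, and imaged for fluorescence across 40 h.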

[2] = qHTS RealTime-Glo MT Cell Viability Assay in HepG2 cells - 32 hour (AID 1224877); also: nearly all actives have a fitted effect of over 55% in size
Procedure, shortened: (§2)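 Luminescence read-out: viable HepG2 cells reduce a prosubstrate to a NanoLuc substrate, giving a signal proportional to live cell number. Reads taken at 0, 8, 16, 24, 32 and 40 h of compound exposure at 37 C.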

[3] = A CellTox Green Cytotoxicity Assay to monitor cytotoxicity in HepG2 cells - 24 hour (AID 1224878); also: nearly all actives have a fitted effect of over 45% in size
Procedure, shortened: as §1

[4] = A CellTox Green Cytotoxicity Assay to monitor cytotoxicity in HepG2 cells - 40 hour (AID 1224879); also: nearly all actives have a fitted effect of over 40% in size
Procedure, shortened: as §1

[5] = qHTS RealTime-Glo MT Cell Viability Assay in HEK293 cells - 0 hour (AID 1224880); also: top concentration of the series differs between compounds; nearly all actives have a fitted effect of over 45% in size
Procedure, shortened: (§3)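 Viable HEK293 cells reduce a cell-permeant prosubstrate; the product diffuses out and is consumed by NanoLuc in the medium to give light. Compounds went in after a 5 h incubation and plates were read over the treatment course.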

[6] = A CellTox Green Cytotoxicity Assay to monitor cytotoxicity in HEK293 cells - 32 hour (AID 1224881); also: nearly all actives have a fitted effect of over 40% in size
Procedure, shortened: (§4)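 Fluorescence intensity, read at 0, 8, 16, 24, 32 and 40 h of compound treatment, reflected dye binding to DNA of dead HEK293 cells; compounds (23 nL, DMSO) were added 5 h after plating cells with reagent.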

[7] = A CellTox Green Cytotoxicity Assay to monitor cytotoxicity in HepG2 cells - 0 hour (AID 1224882); also: nearly all actives have a fitted effect of over 35% in size
Procedure, shortened: as §1

[8] = A CellTox Green Cytotoxicity Assay to monitor cytotoxicity in HepG2 cells - 32 hour (AID 1224883); also: nearly all actives have a fitted effect of over 50% in size
Procedure, shortened: as §1

[9] = qHTS RealTime-Glo MT Cell Viability Assay in HepG2 cells - 16 hour (AID 1224885); also: nearly all actives have a fitted effect of over 50% in size
Procedure, shortened: as §2

[10] = qHTS RealTime-Glo MT Cell Viability Assay in HEK293 cells - 24 hour (AID 1224886); also: top concentration of the series differs between compounds; nearly all actives have a fitted effect of over 50% in size
Procedure, shortened: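 Nonlytic real-time viability readout: viable cells convert prosubstrate to NanoLuc substrate, giving luminescence proportional to live cell number. HEK293, 600 cells/well, compound added after 5 h, continuous culture at 37 C.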

[11] = qHTS RealTime-Glo MT Cell Viability Assay in HEK293 cells - 8 hour (AID 1224887); also: top concentration of the series differs between compounds; nearly all actives have a fitted effect of over 50% in size
Procedure, shortened: as §3

[12] = A CellTox Green Cytotoxicity Assay to monitor cytotoxicity in HEK293 cells - 16 hour (AID 1224888); also: nearly all actives have a fitted effect of over 35% in size
Procedure, shortened: as §4

[13] = qHTS RealTime-Glo MT Cell Viability Assay in HepG2 cells - 0 hour (AID 1224889); also: nearly all actives have a fitted effect of over 50% in size
Procedure, shortened: as §2

[14] = A CellTox Green Cytotoxicity Assay to monitor cytotoxicity in HepG2 cells - 8 hour (AID 1224890); also: nearly all actives have a fitted effect of over 45% in size
Procedure, shortened: as §1

[15] = qHTS assay to identify small molecule antagonists of the estrogen receptor alpha (ER-alpha) signaling pathway using the BG1 cell line in the presence of 0.1 nM 17-beta-estradiol - cell viability counter screen (AID 1259241); also: nearly all actives have a fitted effect of over 40% in size
Procedure, shortened: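 VM7Luc4E2 cells (endogenous ER-alpha, 4×ERE-luciferase), hormone-starved 5 days in charcoal-stripped FBS, were treated with compounds plus 0.1 nM 17beta-estradiol for 22 hr at 37C; viability read in same wells as CellTiter-Fluor live-cell protease fluorescence.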

[16] = qHTS assay to identify small molecule antagonists of the androgen receptor (AR) signaling pathway using the MDA cell line in the presence of 0.5 nM R1881 - cell viability counter screen (AID 1259242); also: nearly all actives have a fitted effect of over 45% in size
Procedure, shortened: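 Viability of MDA-kb2 cells was multiplexed with the luciferase AR readout; after 16 hr with compounds and R1881 at 0.5 nM final, CellTiter-Fluor fluorescence was recorded.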

[17] = target: Estrogen receptor (Homo sapiens) (UniProt P03372); test: qHTS assay to identify small molecule antagonists of the estrogen receptor alpha (ER-alpha) signaling pathway using the BG1 cell line in the presence of 0.1 nM 17-beta-estradiol (AID 1259244); also: nearly all actives have a fitted effect of over 50% in size
Sequence of Estrogen receptor (Homo sapiens) (P03372 whole entry, looked up): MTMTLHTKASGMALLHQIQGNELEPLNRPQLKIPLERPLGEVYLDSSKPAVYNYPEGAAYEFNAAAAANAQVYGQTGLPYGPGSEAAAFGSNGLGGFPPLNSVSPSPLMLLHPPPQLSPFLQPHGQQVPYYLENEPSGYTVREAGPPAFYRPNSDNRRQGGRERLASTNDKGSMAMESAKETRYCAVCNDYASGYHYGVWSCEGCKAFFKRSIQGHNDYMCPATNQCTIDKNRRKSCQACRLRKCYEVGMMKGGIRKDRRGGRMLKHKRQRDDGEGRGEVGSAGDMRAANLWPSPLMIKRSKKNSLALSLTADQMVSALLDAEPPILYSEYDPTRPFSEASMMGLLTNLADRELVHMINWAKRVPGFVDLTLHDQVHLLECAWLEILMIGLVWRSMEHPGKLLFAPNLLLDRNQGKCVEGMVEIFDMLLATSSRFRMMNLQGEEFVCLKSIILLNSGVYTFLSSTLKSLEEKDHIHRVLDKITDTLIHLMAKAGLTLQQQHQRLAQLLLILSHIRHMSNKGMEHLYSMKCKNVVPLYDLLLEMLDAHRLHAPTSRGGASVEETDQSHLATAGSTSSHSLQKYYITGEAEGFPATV
Procedure, shortened: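 Estradiol at 0.1 nM (final) stimulates the endogenous ER-alpha of VM7Luc4E2 cells carrying an ERE-driven luciferase; compounds are co-incubated 22 h at 37C and luciferase output quantified by luminescence.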

[18] = qHTS assay to identify small molecule phospholipidosis (PLD) inducers (AID 1259344; active = well fitted curve in the direction sought with a large enough effect; an effect the other way counts as inactive or inconclusive)
Procedure, shortened: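 Phospholipidosis is scored by imaging LipidTOX-stained pits in HepG2 cells exposed to compound for 24 h at 37 C; pit counts and integrated intensities per well and per cell serve as outputs.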

[19] = A CellTox Green Cytotoxicity Assay to monitor cytotoxicity in HEK293 cells - 8 hour (AID 1224884); also: nearly all actives have a fitted effect of over 35% in size
Procedure, shortened: as §4

[20] = target: Androgen receptor (Homo sapiens) (UniProt P10275); test: qHTS assay to identify small molecule antagonists of the androgen receptor (AR) signaling pathway using the MDA cell line in the presence of 0.5 nM R1881 (AID 1259243); also: nearly all actives have a fitted effect of over 50% in size
Sequence of Androgen receptor (Homo sapiens) (P10275 whole entry, looked up): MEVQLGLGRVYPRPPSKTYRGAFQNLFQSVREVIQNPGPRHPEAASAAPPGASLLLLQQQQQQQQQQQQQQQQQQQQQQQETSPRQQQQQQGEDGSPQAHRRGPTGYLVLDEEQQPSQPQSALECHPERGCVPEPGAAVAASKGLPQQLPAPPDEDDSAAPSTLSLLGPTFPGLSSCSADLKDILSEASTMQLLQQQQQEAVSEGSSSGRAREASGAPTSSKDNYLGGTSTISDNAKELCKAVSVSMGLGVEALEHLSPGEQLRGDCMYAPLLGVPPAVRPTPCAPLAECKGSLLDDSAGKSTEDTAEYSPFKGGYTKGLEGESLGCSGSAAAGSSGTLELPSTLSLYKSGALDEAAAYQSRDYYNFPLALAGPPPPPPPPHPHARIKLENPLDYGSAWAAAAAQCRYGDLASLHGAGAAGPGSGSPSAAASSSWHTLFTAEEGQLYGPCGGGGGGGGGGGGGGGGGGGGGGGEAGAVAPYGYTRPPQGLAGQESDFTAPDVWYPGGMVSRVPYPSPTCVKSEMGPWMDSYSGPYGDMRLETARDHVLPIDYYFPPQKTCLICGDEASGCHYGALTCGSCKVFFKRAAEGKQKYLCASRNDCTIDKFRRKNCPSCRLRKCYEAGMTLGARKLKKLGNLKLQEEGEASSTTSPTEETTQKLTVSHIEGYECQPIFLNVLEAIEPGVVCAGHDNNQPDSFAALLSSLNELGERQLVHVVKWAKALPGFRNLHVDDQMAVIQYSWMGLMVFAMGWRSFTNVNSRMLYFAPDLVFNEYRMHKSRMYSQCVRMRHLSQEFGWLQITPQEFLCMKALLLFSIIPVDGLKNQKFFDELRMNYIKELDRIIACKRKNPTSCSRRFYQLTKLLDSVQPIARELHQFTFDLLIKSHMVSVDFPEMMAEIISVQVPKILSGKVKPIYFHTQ
Procedure, shortened: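 Reporter cells cultured without CO2 receive test chemicals, then 0.5 nM R1881 final; after 16 hr at 37C, ONE-Glo is added and light output recorded.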
% is scaled to controls: 0 for no effect and ±100 for the full control effect.

CN1C[C@@H]2C[C@H]1CN2c1cc2c(cc1F)c(=O)c(C(=O)O)cn2C1CC1
inactive: cytotoxicity increase [1] 2.35% [at 15.8 µM] | activity change, negative = cytotoxic [2] 4.04% [at 15.8 µM] | cytotoxicity [3] 0.282% [at 15.8 µM] | cytotoxicity increase [4] 4.83% [at 15.8 µM] | activity change, negative = cytotoxicity [5] -2.3% [at 15.8 µM] | cytotoxicity increase [6] -7.04% [at 15.8 µM] | cytotoxicity [7] 2.16% [at 15.8 µM] | cytotoxicity increase [8] 0.396% [at 15.8 µM] | activity change, negative = cytotoxic [9] 6.14% [at 15.8 µM] | activity change, negative = cytotoxicity [10] 4.15% [at 15.8 µM] | activity change, negative = cytotoxicity [11] 0.091% [at 15.8 µM] | activity change [12] -3.93% [at 15.8 µM, stronger effect = higher value] | activity change, negative = cytotoxicity [13] 10% [at 15.8 µM] | cytotoxicity increase [14] 6.75% [at 15.8 µM] | activity change, negative = cytotoxicity [15] -8.33% [at 19 µM] | viability change, negative = cytotoxic [16] -2.38% [at 19 µM] | activity change, negative = inhibition [17] -0.393% [at 19 µM] | outcome [18]

CC(C)(C)NC[C@H](O)COc1cccc2c1CCCC2=O
inactive: Potency [1] | outcome [2] | Potency [3] | Potency [4] | Potency [5] | Potency [6] | Potency [7] | Potency [8] | outcome [9] | Potency [10] | Potency [11] | Potency [13] | Potency [14] | outcome [15] | outcome [16] | outcome [17] | outcome [18]

Cc1cc(C)c(C(=O)O)c(C)c1
inactive: Potency [1] | outcome [2] | Potency [3] | Potency [4] | Potency [5] | Potency [6] | Potency [8] | Potency [19] | outcome [9] | Potency [10] | Potency [11] | Potency [12] | Potency [13] | Potency [14] | outcome [15] | outcome [16] | outcome [17]

CCC(=O)CC
inactive: Potency [1] | outcome [2] | Potency [3] | Potency [4] | Potency [5] | Potency [6] | Potency [7] | Potency [19] | outcome [9] | Potency [10] | Potency [11] | Potency [12] | Potency [13] | Potency [14] | outcome [15]

CC(Oc1cc(Cl)ccc1Cl)C(=O)O (configuration not stated)
inactive: Potency [1] | outcome [2] | Potency [3] | Potency [4] | Potency [5] | Potency [6] | Potency [7] | Potency [19] | outcome [9] | Potency [10] | Potency [11] | Potency [12] | Potency [13] | Potency [14] | outcome [15] | Potency [20]

CC(C)C[C@@H]1[C@H](c2ccccc2)OC(=O)N1CCCN1CCCCCC1
inactive: Potency [1] | outcome [2] | Potency [3] | Potency [4] | Potency [5] | Potency [6] | Potency [7] | Potency [19] | outcome [9] | Potency [11] | Potency [12] | Potency [13] | Potency [14] | outcome [15] | outcome [16] | Potency [20]

C[C@H]1[C@@H](c2ccccc2)NC(=O)N1C
inactive: Potency [1] | outcome [2] | Potency [3] | Potency [4] | Potency [5] | Potency [6] | Potency [7] | Potency [19] | outcome [9] | Potency [10] | Potency [11] | Potency [12] | Potency [13] | Potency [14] | outcome [15] | outcome [16]

COC(=O)c1ccccc1C(=O)O
inactive: Potency [1] | outcome [2] | Potency [3] | Potency [4] | Potency [5] | Potency [6] | Potency [7] | Potency [19] | outcome [9] | Potency [10] | Potency [12] | Potency [13] | Potency [14] | outcome [15] | outcome [16] | outcome [17]

NCC1(Cc2noc(=O)[nH]2)CCCCC1
inactive: Potency [1] | outcome [2] | Potency [3] | Potency [4] | Potency [5] | Potency [6] | Potency [7] | Potency [19] | outcome [9] | Potency [10] | Potency [12] | Potency [13] | Potency [14] | outcome [15] | outcome [16] | outcome [17]

CC(O)COC(C)(C)C (configuration not stated)
inactive: Potency [1] | outcome [2] | Potency [3] | Potency [4] | Potency [5] | Potency [6] | Potency [19] | outcome [9] | Potency [10] | Potency [11] | Potency [12] | Potency [13] | Potency [14] | outcome [15] | outcome [16]

C=C(C)[C@@H]1CC=C(C)C(=O)C1
inactive: Potency [1] | outcome [2] | Potency [3] | Potency [4] | Potency [5] | Potency [6] | Potency [8] | outcome [9] | Potency [10] | Potency [12] | Potency [13] | Potency [14] | outcome [15] | outcome [16]

CCOc1cccc(N)c1
inactive: Potency [1] | outcome [2] | Potency [3] | Potency [5] | Potency [6] | Potency [7] | Potency [8] | Potency [19] | outcome [9] | Potency [10] | Potency [11] | Potency [12] | Potency [13] | Potency [14] | outcome [15] | outcome [16] | outcome [17]

O=[N+]([O-])c1c(Cl)cc(Cl)cc1Cl
inactive: Potency [1] | outcome [2] | Potency [3] | Potency [4] | Potency [5] | Potency [7] | Potency [8] | Potency [19] | outcome [9] | Potency [10] | Potency [13] | Potency [14] | outcome [15] | outcome [16]

CCO[Si](CC)(OCC)OCC
inactive: Potency [1] | outcome [2] | Potency [3] | Potency [5] | Potency [6] | Potency [7] | Potency [8] | Potency [19] | outcome [9] | Potency [10] | Potency [11] | Potency [12] | Potency [13] | Potency [14] | outcome [15] | outcome [16] | Potency [20] | outcome [17]

C/C(=C1\CCOC(=O)S1)N(C=O)Cc1cnc(C)nc1N
inactive: Potency [1] | outcome [2] | Potency [3] | Potency [4] | Potency [5] | Potency [6] | Potency [8] | Potency [19] | outcome [9] | Potency [10] | Potency [11] | Potency [12] | Potency [13] | Potency [14] | outcome [15] | outcome [16] | outcome [17]
